# Test results as given in the supplement of paper PMC6555819.
# What was measured:
# Assay in all cases: PBM binding z-score (relative to random genomic background probes); higher = stronger binding; sequences stand for … in GC…GCGATTGACAGCGTAGAATGAAGG
# [1] = tested on: RARb homodimer (NR concentration 270 nM)
# Summary of the method: (§1)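 Custom Agilent 4×180K protein-binding microarrays carried double-stranded probes, each with a 34-nt variable region. These regions held direct-repeat seeds, single-nucleotide variants, half-site ablations and random human genomic background sequences. Ligand-free nuclear receptor dimers were incubated on the arrays for 1 h, antibodies against each partner (one per run) detected binding, and scanned fluorescence was regression-normalized. Binding z-scores take the random background probes as reference.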
# [2] = tested on: RARg:RXRa (NR concentration 270 nM, RXRa partner concentration 90 nM)
# Summary of the method: as §1
# [3] = tested on: RARg homodimer (NR concentration 270 nM)
# Summary of the method: as §1
# [4] = tested on: RXRa DBDmut IVT, anti-RXR (DBD mutation: RXRa K156A/R161A, NR concentration 90 nM)
# Summary of the method: as §1
# [5] = tested on: RXRa homodimer (NR concentration 180 nM)
# Summary of the method: as §1
# [6] = tested on: THRa:RXRa (NR concentration 90 nM, RXRa partner concentration 90 nM)
# Summary of the method: as §1
# [7] = tested on: THRa homodimer (NR concentration 90 nM)
# Summary of the method: as §1
# [8] = tested on: VDR homodimer (NR concentration 270 nM)
# Summary of the method: as §1
Sequence,PBM binding z-score [1],PBM binding z-score [2],PBM binding z-score [3],PBM binding z-score [4],PBM binding z-score [5],PBM binding z-score [6],PBM binding z-score [7],PBM binding z-score [8]
AGAATGAGGTTAAGATGAGGGAAACAGAATACAT,1.16,2.21,1.62,1.17,2.38,2.61,0.911,0.657
CCTAGTTGGTCAGGAGGGCACACACCGGATATGA,1.73,1.52,1.53,-0.604,0.657,0.623,0.029,0.549
TCTAGTTGGTCAAGGAGGTCACACACGACGGGTA,4.26,4.38,4.29,0.835,4.27,3.57,2.15,2.71
TCATATAGGTAATACAGCTGAAAGTCGGCATCTA,-0.493,0.294,0.383,1.69,0.684,-0.0502,-0.127,-0.525
TCTCGGAGGACACGAAGCTCAGAGCTTTCCAGAG,0.381,0.265,0.869,0.583,-0.175,1.23,0.177,-0.5
CCAAGTTGGTCAGGAGGTCACACACCGGATATGA,4.38,5.05,4.59,1.39,4.6,3.5,1.96,2.65
AGTCAAAGTTCATCTAGGTAATGTAAGATATGCT,3.87,5.56,6.17,4.52,4.6,2.92,0.21,5.21
